High-throughput results (PubChem)
Pf Dd2 growth = P. falciparum Dd2 growth inhibitors, primary screen, SYBR Green fluorescence, single dose replicates | 2.3% of 94,000 active | 72 h; hits give low values | activity change, % at 10 µM; in the data active = activity change below about -80%; inconclusive = no clear call, values can overlap the other calls
T cruzi growth-1 = T. cruzi intracellular proliferation inhibitors, primary screen, cell-based, beta-gal Tulahuen parasites, NIH3T3 host, luminescence | T. cruzi beta-gal in NIH3T3, GalScreen luminescence, 90 h | inhibition, % at 8.34 µM | 5.9% of 77,000 active | AID 624255, 2012;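 active = mean inhibition above about 93%, with at least 55% of replicates each passing it, limit read from the data, passing the limit was not always enough; inconclusive = only one of those two conditions holds; inactive = neither condition holds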
C diff HTS = C. difficile growth inhibitors, primary screen, HTS | Clostridium difficile clinical isolate growth, OD600, 24 h; hits give low values | AID 1259249, 2017 | 0.25% of 86,000 active | growth activity, negative = inhibition, % at 16 µg/mL (by protocol);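 active = mean growth activity at or below -80% and every replicate also at or below -80%; inconclusive = mean at or below -80% but some replicate above -80%; inactive = mean growth activity above -80%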
T cruzi growth-2 = T. cruzi intracellular proliferation inhibitors, confirmation, cell-based, NIH3T3 host, beta-gal parasite, luminescence, cherry-pick. shares compounds with T cruzi growth-1. T. cruzi beta-gal in NIH3T3, GalScreen luminescence, 90 h. inhibition, % at 8.35 µM. 72% of 5,600 active;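 active = mean replicate inhibition above about 95% and at least 55% of replicates individually reaching it, limit read from the data; inconclusive = only one of the two criteria is met; inactive = neither criterion is met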
T cruzi growth-3 = inhibitors of intracellular T. cruzi replication, confirmation, NIH3T3 host cells, beta-gal parasites, cherry-pick, set 2. inhibition, % at 2.09 µM. 21% of 5,600 active. shares compounds with T cruzi growth-1. T. cruzi beta-gal in NIH3T3, GalScreen luminescence, 90 h. AID 651740, 2012;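 active = mean inhibition above about 95%, with at least 55% of replicates also reaching it, limit read from the data; inconclusive = meets just one of the two conditions; inactive = meets neither condition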
NIH3T3 tox = cytotoxicity in mouse NIH/3T3 fibroblasts, confirmation, cytotoxicity control for T. cruzi proliferation inhibitor project, cell-based, cherry-pick, single point; AID 651742, 2012; shares compounds with T cruzi growth-1; 14% of 5,600 active; NIH/3T3 viability, CellTiter-Glo ATP luminescence, 90 h; cytotoxicity (signal decrease), % at 8.35 µM;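 active = mean signal decrease across replicates above about 35% based on untreated-well scatter, with enough replicates individually passing, limit read from the data; inconclusive = no rule stated though some were filed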
3T3 cytotox 2 = NIH/3T3 fibroblast cytotoxicity, confirmation, cytotoxicity control, cell-based, cherry-pick, single point, set 2. shares compounds with T cruzi growth-1. NIH/3T3 viability, CellTiter-Glo ATP luminescence, 90 h. inhibition, % at 24.9 µM. 56% of 5,600 active;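 active = mean loss of cell viability signal at or above a set limit, and enough replicates individually reaching it; inconclusive = meets only the mean limit or only the replicate share; inactive = meets neither condition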
Each line names hits and unclear results; the compound was inactive in the other large screens (follow-up assays come after a bar, where shown); ! = a repeat was not active. Hits are enriched below; roughly 6.7% of the tested compounds scored in any of these assays.

C[C@@H]1CN([C@H](C)CO)S(=O)(=O)c2ccc(-c3ccncc3)cc2O[C@@H]1CN(C)Cc1ccncc1	none
COc1ccc(S(=O)(=O)Nc2ccc3c(c2)CC(=O)N([C@H](C)CO)C[C@H](C)[C@@H](CN(C)Cc2ccc4c(c2)OCO4)O3)cc1	T cruzi growth-1 inconclusive | T cruzi growth-2 107.5 | T cruzi growth-3 inactive | NIH3T3 tox inactive | 3T3 cytotox 2 inactive
C[C@H](CO)N1C[C@H](C)[C@@H](CN(C)C(=O)Nc2ccc(C(F)(F)F)cc2)OCCCC[C@H](C)Oc2ccc(NS(=O)(=O)c3ccccc3)cc2C1=O	T cruzi growth-1 inconclusive | T cruzi growth-2 114 | T cruzi growth-3 inactive | NIH3T3 tox inactive | 3T3 cytotox 2 inactive
N#C[C@H]1[C@H](c2ccc(-c3ccc(F)cc3)cc2)[C@H](CO)N1c1nc(-c2ccccc2)cs1	none (no result: T cruzi growth-1)
COc1cccc(C#Cc2cnc3c(c2)C(=O)N([C@H](C)CO)C[C@H](C)[C@H](CN(C)C)O3)c1	none
C[C@H]1CN([C@@H](C)CO)S(=O)(=O)c2ccc(C#Cc3ccccn3)cc2O[C@H]1CN(C)Cc1ccccc1	T cruzi growth-1 113 | T cruzi growth-2 109 | T cruzi growth-3 inactive | NIH3T3 tox inactive | 3T3 cytotox 2 inactive
COc1ccc(NC(=O)N2C[C@@H](O)COC[C@H]3O[C@@H](CC(=O)NCc4ccncn4)CC[C@@H]32)cc1	none
COc1cccc(S(=O)(=O)N[C@H]2CC[C@@H](CCNC(=O)Cc3ccncc3)O[C@@H]2CO)c1	none
CCCNC(=O)C[C@@H]1CC[C@H]2[C@@H](COC[C@@H](O)CN2C(=O)c2cccnc2)O1	none
C[C@@H]1CN([C@@H](C)CO)C(=O)c2c(c3ccccc3n2C)-c2ccccc2CO[C@H]1CN(C)Cc1cccc(F)c1	none (no result: T cruzi growth-1)
C[C@@H]1CCCCO[C@@H](CN(C)C(=O)Nc2ccc(C(F)(F)F)cc2)[C@H](C)CN([C@@H](C)CO)C(=O)c2cc(NC(=O)Cc3ccccc3)ccc2O1	T cruzi growth-1 121.8 | T cruzi growth-2 108.2 | T cruzi growth-3 inactive | NIH3T3 tox inactive | 3T3 cytotox 2 43.2
CO[C@H]1CN(C)C(=O)c2ccc(NC(=O)c3nc4ccccc4s3)cc2OC[C@@H](C)N(Cc2cccnc2)C[C@H]1C	T cruzi growth-1 inconclusive | T cruzi growth-2 105 | T cruzi growth-3 inactive | NIH3T3 tox inactive | 3T3 cytotox 2 59
C[C@@H]1CN([C@H](C)CO)C(=O)c2cccc(N(C)C)c2O[C@H]1CN(C)S(=O)(=O)c1ccc(F)cc1	none (no result: T cruzi growth-1)
Cc1ccc(S(=O)(=O)Nc2cccc3c2O[C@H](CN(C)S(=O)(=O)c2ccccc2)[C@@H](C)CN([C@@H](C)CO)C3=O)cc1	none
CCCC#Cc1ccc2c(c1)O[C@H](CN(C)Cc1ccccc1)[C@@H](C)CN([C@H](C)CO)S2(=O)=O	none (no result: T cruzi growth-1)
CC(C)NC(=O)N1CCCCN2[C@H](CO)[C@@H](c3ccc(C#Cc4ccccc4)cc3)[C@H]2C1	T cruzi growth-1 103 | T cruzi growth-2 101 | T cruzi growth-3 inactive | NIH3T3 tox inactive | 3T3 cytotox 2 102
C[C@@H]1CCCCO[C@H](CN(C)C(=O)Nc2ccc(F)cc2)[C@H](C)CN([C@H](C)CO)C(=O)c2cc(NC(=O)Cc3ccccc3)ccc2O1	Pf Dd2 growth -85.4, T cruzi growth-1 105.2 | T cruzi growth-2 111.1 | T cruzi growth-3 inactive | NIH3T3 tox inactive | 3T3 cytotox 2 inactive
COc1ccccc1NC(=O)N(C)C[C@@H]1OCc2ccccc2-c2c(n(C)c3ccccc23)C(=O)N([C@H](C)CO)C[C@H]1C	none (no result: C diff HTS)
Cc1noc(C)c1S(=O)(=O)Nc1ccc2c(c1)C(=O)N([C@@H](C)CO)C[C@@H](C)[C@@H](CN(C)S(=O)(=O)c1ccc(Cl)cc1)OCCCC[C@@H](C)O2	none
C[C@H]1CN([C@@H](C)CO)S(=O)(=O)c2ccc(-c3ccncc3)cc2O[C@@H]1CN(C)Cc1cncnc1	T cruzi growth-1 108 | T cruzi growth-2 103 | T cruzi growth-3 inactive | NIH3T3 tox inactive | 3T3 cytotox 2 inactive
COc1ccc(S(=O)(=O)N(C)C[C@@H]2OCCCC[C@H](C)Oc3ccc(NS(=O)(=O)c4ccc(C)cc4)cc3C(=O)N([C@@H](C)CO)C[C@H]2C)cc1	none
Cc1noc(C)c1NC(=O)N(C)C[C@@H]1Oc2ncc(C#CC(C)C)cc2C(=O)N([C@H](C)CO)C[C@@H]1C	none
Cc1noc(C)c1S(=O)(=O)Nc1ccc2c(c1)C(=O)N([C@H](C)CO)C[C@@H](C)[C@H](CN(C)Cc1ccncc1)OCCCC[C@@H](C)O2	none
CO[C@H]1CN(C)C(=O)c2cc(NC(=O)Nc3cc(F)ccc3F)ccc2OC[C@H](C)N(C(=O)c2ccccn2)C[C@@H]1C	none
COc1ccc(S(=O)(=O)Nc2ccc3c(c2)CC(=O)N([C@@H](C)CO)C[C@H](C)[C@H](CN(C)Cc2ccc4c(c2)OCO4)O3)cc1	none
COc1ccccc1-c1ccc([C@H]2[C@H](C#N)N(C(=O)C3CC3)[C@H]2CO)cc1	T cruzi growth-1 105 | T cruzi growth-2 inactive | T cruzi growth-3 inactive | NIH3T3 tox inactive | 3T3 cytotox 2 inconclusive
CCC(=O)N1CCC2(CC1)CN(C(C)=O)[C@@H](CO)c1[nH]c3cc(OC)ccc3c12	none (no result: T cruzi growth-1)
C[C@H](CO)N1C[C@H](C)[C@H](CN(C)S(=O)(=O)c2ccccc2)Oc2ncc(C#Cc3cccc(F)c3)cc2C1=O	none (no result: C diff HTS)
COCc1cn(CC[C@H]2CC[C@@H](NC(=O)Nc3ccc(F)cc3)[C@@H](CO)O2)nn1	none
CC(C)(C)S(=O)N1Cc2cc(C(=O)NCCCN3CCOCC3)nc(-c3cccc(C#CCC4CCCC4)c3)c2[C@@H]1CCO (some centres undefined)	T cruzi growth-1 inconclusive (no result: C diff HTS) | T cruzi growth-2 100.2 | T cruzi growth-3 inactive | NIH3T3 tox 42.4 | 3T3 cytotox 2 105.2
C[C@H]1CN([C@@H](C)CO)S(=O)(=O)c2ccc(-c3ccncc3)cc2O[C@@H]1CN(C)Cc1ccccn1	T cruzi growth-1 117 | T cruzi growth-2 103 | T cruzi growth-3 99 | NIH3T3 tox inactive | 3T3 cytotox 2 86
